The values that follow come from PubChem BioAssay AID2547 (National Center for Advancing Translational Sciences (NCATS), 2010).

This is one part of the list. Results filed as inconclusive are left out. Activity calls are given as the source filed them. Calls follow the shape of the dose curve; as a rule, active = well fitted inhibition curve with a large enough effect; inconclusive = small, poorly fitted or top-dose-only effect; inactive = flat fitted curve, though single readings scatter.
% is scaled to controls: 0 for no effect and ±100 for the full control effect; potency is read from the fitted curve at half-maximal effect.

A short description of the test: Secondary Assay for Inhibitors of Human Galactokinase (GALK): HEK-293 Cell Viability Assay. The note with it: HEK-293 viability, ATP luminescence (CellTiter-Glo), 24/48 h; series mostly up to 46.1 µM; activity change, negative = cytotoxicity: at the top concentration. The protocol:
NIH Molecular Libraries Probe Production Centers Network [MLPCN] NIH Chemical Genomics Center [NCGC] MLPCN Grant: R03 MH085689-01 Assay Submitter (PI): Kent Lai (University of Utah School of Medicine, 50 N Mario Capecchi Drive, Salt Lake City, UT 84132) NCGC Assay Overview Cytotoxicity of the active compounds in the GALK qHTS screen (AID 1868) was assessed using the CellTiter-Glo Luminescent Cell Viability Assay kit (Promega, USA) in the HEK-293 (ATCC) cell line. CellTiter-Glo measures the intracellular ATP present in metabolically active cells using Ultra-Glo as the luciferase to detect ATP levels. In brief, the luciferase in the buffer catalyzes the oxidation of luciferin to oxyluciferin and light which is dependent on ATP. […] Wells treated with various concentrations of cycloheximide (Sigma) and DMSO, and wells with media alone were used as positive and negative controls, respectively. […] [1] http://www.promega.com/tbs/tb288/tb288.pdf
NCGC Assay Protocol Summary: HEK-293 cells were grown in a flask up to 80% confluence. Cells were trypsinized, washed, and resuspended in MEM Eagle + 10% FBS + 1% pen-strep media at a concentration of 120 cells/uL. Five uL/well of cell solution was dispensed into a 1536-well assay plates (Greiner, solid white medium-binding plates) with Aurora Discovery BioRAPTR Flying Reagent Dispenser (FRD; Beckton-Dickenson). Cells were pre-incubated at 37 degree Celsius, 5% CO2 for four hours. Compound and control solutions (23nL) were then transferred to the assay plate using the Kalypsys 1536-pin tool. Assay plates were re- incubated at 37 degree Celsius, 5% CO2. After 24 or 48 hours, five uL of CellTiter Glo detection reagent was added. Luminescence signal was read with Perkin Elmer ViewLux plate reader after 30 min room temperature incubation.
(In ATP-based viability assays light output follows the ATP content of the culture.)
Take `Oc1c(Cl)cc(Cl)c(Cl)c1Cc1c(O)c(Cl)cc(Cl)c1Cl`: the Potency is 7.91 µM (active).

Turning to `N#Cc1c(N2CCCCC2)nc(N)c2c(N)nc(SCC(=O)O)cc12`, the “activity change, negative = cytotoxicity” value is -0.364% (inactive).

Consider `CCS(=O)(=O)C1=NSC2=NC(=O)/C(=C\c3ccc(OS(=O)(=O)c4ccccc4)cc3)C(=N)N21`, for which the “activity change, negative = cytotoxicity” value was 2.94% (inactive).

Turning to `COc1cccc2cc(-c3cc(=O)oc4cc(C)c(O)cc34)oc12`, the “activity change, negative = cytotoxicity” value is 3.01% (inactive).

For the compound `O=C(Nc1nnc(S(=O)(=O)N2CCOCC2)s1)c1cccc(Br)c1`, the “activity change, negative = cytotoxicity” value is -11% (inactive).

Regarding `O=C1CCCC2=C1[C@@]1(CCC(c3ccccc3)C1)N=C(Nc1nc3ccccc3o1)N2` (some centres undefined), the “activity change, negative = cytotoxicity” value was -26.3% (inactive).

As to `CCOC(=O)c1c(C)[nH]c2c1-c1ccccc1C(=O)C2=O`, the Potency was 11.2 µM (active).

Take `N#C/C(=C(/O)Cc1cccc2ccccc12)c1nc2ccccc2s1`: the “activity change, negative = cytotoxicity” value is -2.32% (inactive).

For the compound `O=C1Nc2ccc([N+](=O)[O-])cc2C1=Nc1cccc(CO)c1`, the “activity change, negative = cytotoxicity” value was -8.73% (inactive).
